12 compounds from PubChem BioAssay (NCI) can be followed below.

What all share (assay): NCI-60 one-dose screen, 48 h (100 = growth as untreated, 0 = no growth, -100 = all killed)
One assay concerns HCT-15 colon. Particulars: 10 µM.
The subject of the next assay is HT29 colon. The following applies: 10 µM.
For another assay, the system named is SNB-75 CNS. The following applies: 10 µM.
The subject of another assay is SNB-19 CNS. Particulars: 10 µM.
The test system of a further assay is U251 CNS. Particulars: 10 µM.
In another assay the test system is PC-3 prostate. The following applies: 10 µM.
A further assay concerns SK-MEL-5 melanoma. Particulars: 10 µM.
The next assay has as its system UACC-62 melanoma.
The subject of a further assay is LOX IMVI melanoma. Particulars: 10 µM.
The test system of another assay is SK-MEL-28 melanoma. The following applies: 10 µM.

Molecules are shown by their SMILES. Where “and” joins values, the source holds several entries; their conditions need not be identical. Equal entries are not always repeated. About 83,000 compounds went through this panel and 20% of them were active in at least one assay; those are over-represented in the sample as a whole.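 The test compound was applied at a single concentration to cells in 96-well plates for 48 hours, and percent growth was recorded.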 Calls of active or inactive are those of the source. Rule for the calls: active = growth percent below 10; inactive = the rest.

Regarding `CS(=N)(=O)CCC(N)C(=O)O` (configuration not stated), the growth with HCT-15 colon was 99.9% (inactive); in the assay with HT29 colon, 113% (inactive); with SNB-75 CNS it was 91% (inactive); with SNB-19 CNS, 102% (inactive); with U251 CNS, 104% (inactive); in the assay with PC-3 prostate, 89.8% (inactive). For the same compound, the results for the growth in the assay with SK-MEL-5 melanoma, in the assay on UACC-62 melanoma (10 µM unless noted) and in the assay on LOX IMVI melanoma were 110% (inactive), 113% (inactive) and 103% (inactive), respectively.

Turning to `CCOP(=O)(OCC)/C(C#N)=C/c1ccc(Br)cc1`, the growth is 96.3% (inactive) with HCT-15 colon; 98.2% (inactive) in the assay with HT29 colon; 86.6% (inactive) with SNB-75 CNS; 96.8% (inactive) in the assay on SNB-19 CNS; 99.3% (inactive) with U251 CNS; 95.9% (inactive) with PC-3 prostate. For the same compound, the growth in the assay on SK-MEL-5 melanoma is 108% (inactive); with UACC-62 melanoma (10 µM unless noted), 88.6% (inactive); with LOX IMVI melanoma, 95.5% (inactive); in the assay with SK-MEL-28 melanoma, 115% (inactive).

For the compound `O=C(CCl)Nc1ccc(Cl)cc1`, the growth in the assay with HCT-15 colon was 37.2% (inactive); in the assay on HT29 colon, 41.2% (inactive); in the assay on SNB-75 CNS it was 62.4% (inactive); in the assay with SNB-19 CNS it was 79.1% (inactive); with U251 CNS, 0.303% (active); in the assay on PC-3 prostate, 62.9% (inactive). Besides, the figures for the growth in the assay on SK-MEL-5 melanoma, with UACC-62 melanoma (10 µM unless noted) and in the assay with LOX IMVI melanoma were 30.3% (inactive), 47.1% (inactive) and 38.3% (inactive), respectively.

For `Oc1ccccc1-c1ccccc1`, the growth with HCT-15 colon was 104% (inactive) and 94.6% (inactive); in the assay on HT29 colon, 97% (inactive) and 98.8% (inactive); in the assay on SNB-75 CNS, 97.4% (inactive) and 79.2% (inactive); in the assay on SNB-19 CNS, 101% (inactive) and 93.4% (inactive); with U251 CNS, 99% (inactive) and 98.1% (inactive); with PC-3 prostate it was 94.4% (inactive) and 98.6% (inactive). Besides, the growth in the assay with SK-MEL-5 melanoma is 102% (inactive) and 97.7% (inactive); in the assay on UACC-62 melanoma (10 µM unless noted), 98.5% (inactive) and 96% (inactive); in the assay on LOX IMVI melanoma, 92.3% (inactive) and 108% (inactive).

Regarding `Oc1c(Cl)cc(Cl)c2ccccc12.[Cu+2]`, the growth with HCT-15 colon was 99.5% (inactive); with HT29 colon it was 92.5% (inactive); in the assay on SNB-75 CNS, 91% (inactive); in the assay with SNB-19 CNS, 121% (inactive); in the assay on U251 CNS it was 108% (inactive); in the assay on PC-3 prostate it was 88.4% (inactive). Besides, the growth with SK-MEL-5 melanoma is 90.5% (inactive); with UACC-62 melanoma (10 µM unless noted), 109% (inactive); in the assay with LOX IMVI melanoma, 37.7% (inactive).

For `C=NCC#N`, the growth in the assay on HCT-15 colon is 94.2% (inactive) and 107% (inactive); with HT29 colon, 83.6% (inactive) and 103% (inactive); in the assay on SNB-75 CNS it was 91.4% (inactive) and 88.2% (inactive); with SNB-19 CNS it was 102% (inactive) and 108% (inactive); with U251 CNS, 102% (inactive) and 107% (inactive); in the assay with PC-3 prostate, 96.3% (inactive) and 122% (inactive). Also, the growth in the assay with SK-MEL-5 melanoma was 106% (inactive) and 102% (inactive); with UACC-62 melanoma (10 µM unless noted), 107% (inactive) and 104% (inactive); in the assay with LOX IMVI melanoma, 102% (inactive) and 111% (inactive).

On to `CC1CCC2(OC1)OC1C(O)C3C4CCC5CC(OC6OC(CO)C(OC7OC(CO)C(O)C(OC8OCC(O)C(O)C8O)C7OC7OC(CO)C(O)C(OC8OC(CO)C(O)C(O)C8O)C7O)C(O)C6O)C(O)CC5(C)C4CCC3(C)C1C2C` (configuration not stated), for which the growth is 37.3% (inactive) with HCT-15 colon; -40.5% (active) in the assay on HT29 colon; -32% (active) in the assay on SNB-75 CNS; -71.7% (active) in the assay on SNB-19 CNS; -51.1% (active) in the assay on U251 CNS; -93.4% (active) in the assay on PC-3 prostate. In addition, the growth in the assay on SK-MEL-5 melanoma is -62.2% (active); in the assay on UACC-62 melanoma (10 µM), 22.5% (inactive); with UACC-62 melanoma (100 µM), -89.7% (active) and -92% (active); in the assay on LOX IMVI melanoma it was -69.8% (active).

With `S=C=NCCc1ccccc1`, the growth in the assay on HCT-15 colon was 51.7% (inactive); with HT29 colon, 31.9% (inactive); in the assay on SNB-75 CNS, 54.2% (inactive); with SNB-19 CNS it was 54.3% (inactive); with U251 CNS, 46.5% (inactive); with PC-3 prostate it was 64.2% (inactive). The growth in the assay with SK-MEL-5 melanoma is -28.2% (active); with UACC-62 melanoma (10 µM unless noted), 55% (inactive); in the assay with LOX IMVI melanoma, 32.2% (inactive).

Consider `COc1cc(/C=C(/C)[N+](=O)[O-])ccc1O`, for which the growth with HCT-15 colon was -48.3% (active) and 1.2% (active); with HT29 colon it was 3.02% (active) and -26.9% (active); with SNB-75 CNS, 74.3% (inactive) and 1.18% (active); with SNB-19 CNS it was 81.5% (inactive) and 75.1% (inactive); in the assay with U251 CNS it was 25.4% (inactive) and 28% (inactive); with PC-3 prostate it was 60.7% (inactive) and 56.6% (inactive). Also, the growth with SK-MEL-5 melanoma is 82.3% (inactive) and 64.6% (inactive); in the assay with UACC-62 melanoma (10 µM unless noted), 55.4% (inactive) and -53.8% (active); in the assay on LOX IMVI melanoma, -25.7% (active) and -73.2% (active).

Consider `COc1cc2c(c(OC)c1OC)-c1ccc(O)c(=O)cc1[C@@H](NC(C)=O)CC2`, for which the growth with HCT-15 colon is 38.3% (inactive); in the assay on HT29 colon it was 29.9% (inactive); with SNB-75 CNS it was 67.5% (inactive); in the assay with SNB-19 CNS, 38% (inactive); in the assay on U251 CNS, 24.6% (inactive); in the assay with PC-3 prostate, 25.2% (inactive). Further, the growth is 55.8% (inactive) with SK-MEL-5 melanoma; 55.2% (inactive) in the assay with UACC-62 melanoma (10 µM); -41.5% (active) in the assay with UACC-62 melanoma (100 µM); 44.1% (inactive) in the assay on LOX IMVI melanoma; 68.3% (inactive) in the assay on SK-MEL-28 melanoma.

On to `CC(=O)[O][Hg][c]1c(C)c(C)cc(C)c1C`, for which the growth is -39.6% (active) in the assay on HCT-15 colon; -62.1% (active) in the assay with HT29 colon; -81.2% (active) in the assay on SNB-75 CNS; 39.8% (inactive) in the assay with SNB-19 CNS; -97.3% (active) in the assay on U251 CNS; -77.3% (active) in the assay on PC-3 prostate. Moreover, the growth with SK-MEL-5 melanoma is -57.5% (active); in the assay on UACC-62 melanoma (10 µM unless noted), -26.1% (active); in the assay with LOX IMVI melanoma it was -95.3% (active).

Regarding `C[C@]12CC[C@H]3[C@@H](CCC4=CC(=O)CC[C@@H]43)[C@@H]1CC[C@@H]2OC(=O)N(CCCl)N=O`, the growth with HCT-15 colon was 66.8% (inactive); in the assay with HT29 colon, 59% (inactive); in the assay on SNB-75 CNS, 50.1% (inactive); with SNB-19 CNS it was 34.5% (inactive); in the assay on U251 CNS, 30.6% (inactive); in the assay with PC-3 prostate it was 43.1% (inactive). Also, the results for the growth in the assay on SK-MEL-5 melanoma, in the assay with UACC-62 melanoma (10 µM unless noted) and in the assay with LOX IMVI melanoma were 51.3% (inactive), 20.6% (inactive) and 39.3% (inactive), respectively.
